# Screening data from PubChem BioAssay.
# Mdm2 MdmX PPI: disrupts the human Mdm2-MdmX interaction; O15151+Q00987; SaOS-2 split-luciferase Mdm2/MdmX complementation, luminescence; inhibition, % at 8 µM; 330,000 tested, 3% active; AID 485346;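 active means inhibition of at least 50% at 8 µM in the primary screen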
# Beta cell apopt: beta cell apoptosis inhibition; INS-1E cytokine-induced death, ATP luminescence, 48 h; percent of positive-control rescue, neutral wells zero; protection from apoptosis, % (test concentration not listed); 300,000 tested, 0.8% active; AID 435005;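 active means Every replicate reaches about 75%, or at least half do and their mean reaches it too, limit read from the data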;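 further: 0% = cytokine-treated negative control wells and 100% = positive control rescue; higher means more ATP so stronger rescue from cytokine killing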
# MPTP block: permeability transition pore inhibition | isolated mouse mitochondria, Ca2+ swelling absorbance, 30 min | inhibition, % at 10 µM | 360,000 tested, 1.4% active;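 active means inhibition of 50% or more, scaled per plate between neutral and stimulator controls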;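 further: 0% = DMSO wells given calcium and 100% = 1 mM EGTA wells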
# SKKanGAS inh: blocks kanamycin growth of S. pyogenes SKKanGAS strain | 300,000 tested, 1.3% active | BacTiter-Glo, 6 h | inhibition, % at 7.5 µM | AID 1662;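 active means mean replicate score, as percent of positive control median, at least 50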;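 further: strain carries kanamycin resistance gene driven by streptokinase promoter and grows in 40 µg/ml kanamycin; loss of luminescence reflects streptokinase promoter inhibition or plain growth inhibition; 0% = median of DMSO wells and 100% = positive control at its reference dose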
# CSC inhib: blocks cancer stem cells | cancer stem cell-like cells viability, luminescence | inhibition, % at 7.5 µM | 300,000 tested, 1.1% active; in the data active means inhibition above about 75%; tested in HMLE shEcad cells
# Calb FLC: affects C. albicans growth with fluconazole. C. albicans CaCi-2 (fluconazole-resistant clinical isolate) + fluconazole, Alamar Blue growth, 48 h. growth inhibition, % (concentration not given with the values). 300,000 tested, 0.57% active. AID 1979;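 active means growth inhibition above about 58% in most replicates, limit read from the data, passing the limit was not always enough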;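 further: all wells also contain fluconazole at 8 µg/ml as a sub-toxic cotreatment; 0% = median of DMSO wells and 100% = median of geldanamycin control wells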
# Rh123 counter: Rhodamine 123 counter-screen of mitochondrial pore hits; shares compounds with MPTP block; isolated mitochondria, membrane potential, Rhodamine 123 fluorescence; inhibition, % at 10 µM; 5,000 tested, 78% active; AID 624504; in the data active means inhibition above about 22%;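 further: 0% = DMSO vehicle and 100% = positive control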
# MPTP abs DR: MPTP inhibition, dose response swelling confirmation; shares compounds with MPTP block; isolated mitochondria swelling, absorbance; IC50, µM; 780 tested, 58% active; in the data active means IC50 below about 20 µM
# MPTP cs DR: MPTP inhibitor counter-screen activity, dose response; shares compounds with MPTP block; isolated mitochondria counterscreen, fluorescence read-out; IC50, µM; 780 tested, 49% active; in the data active means IC50 below about 80 µM
# The depositor's hits bear a star; i = inactive; ? = inconclusive; . = no result given. Hits are enriched below; roughly 5.4% of the tested compounds scored in any of these assays.
SMILES,Mdm2 MdmX PPI,Beta cell apopt,MPTP block,SKKanGAS inh,CSC inhib,Calb FLC,Rh123 counter,others
COc1cccc(/C=N/Nc2snc(SC)c2C#N)c1O,43.7,100.7*,99.4*,27.1,56.4,1.7,86.5*,
COc1ccc(/C=N/NC(=O)c2cc3cc(OC)c(OC)cc3[nH]2)cc1,-5.1,24.7,0.2,12.2,11.5,4.8,.,
Cc1ccc(C)c(Nc2nc3c(S(=O)(=O)c4ccccc4)nnn3c3ccccc23)c1,36.9,11.6,48.5,28.4,7.0,3.3,.,
COCCCN=C1NN=C(c2cc(C)n(-c3ccccc3F)c2C)CS1,43.2,36.1,7.9,9.5,62.8,-10.4,.,
CC(=O)Nc1ccc(S(=O)(=O)N2CCc3cc4c(cc3C2C)OCCCO4)cc1 (configuration not stated),18.8,-0.5,0.1,1.8,4.9,-1.1,.,
CCOc1ccc(-n2c(=O)cc(N3CCN(c4ccc(F)cc4)CC3)[nH]c2=O)cc1,-6.3,2.3,-2.3,-11.9,0.7,5.6,.,
CCCCCCCCCCS(=O)(=O)N/N=C/c1ccc(O)cc1,-10.0,-3.6,79.2*,4.0,37.8,-56.8,56.2*,
O=c1cc(CSc2nnnn2-c2ccccc2)nc(Nc2ccc(F)cc2)[nH]1,-10.7,1.1,56.1*,0.1,9.0,-3.9,83.9*,
Cc1ccc(NC(=O)C[n+]2ccn(C3=C([O-])c4ccccc4C3=O)c2)cc1,-13.0,-1.6,3.3,-6.1,-4.2,6.9,.,
CC(Sc1ccccc1)C(=O)NN=C1CCCC1 (configuration not stated),-4.8,-8.9,-2.0,11.2,-8.4,3.6,.,
Cc1ccc(O)c(-c2cc(C(F)(F)F)[nH]n2)c1,15.8,0.0,63.2*,22.7,11.8,-12.0,67.1*,
COc1ccc(NC(=O)CC2C(=O)N(c3ccc(F)cc3)C(=S)N2NC(=O)c2ccccc2)cc1 (configuration not stated),-33.1,1.2,0.8,0.5,-5.6,-0.9,.,
CCOC(=O)Cn1c(COc2ccccc2OC)[n+](C)c2ccccc21,32.4,0.7,1.7,-3.5,-14.8,1.4,.,
CC1=CC(C)(C)N(C(=O)CSc2nnc(C)s2)c2ccc(C)cc21,-10.0,-11.5,0.7,-1.2,-7.6,14.9,.,
O=C(CN(C(=O)c1ccccc1Cl)C1CCCCC1)Nc1ccc(Cl)c([N+](=O)[O-])c1,20.7,15.5,87.9*,3.1,27.7,21.8,79.7*,
O=C(Nc1ccc(C(F)(F)F)cc1)N1CCN(c2ccnc3cc(Cl)ccc23)CC1,14.0,11.3,78.8*,52.5*,89.2*,23.6,80.7*,
CC(=O)NC1C(=O)N(CCc2ccccc2)c2ccc(Br)cc21 (configuration not stated),.,.,-1.6,.,.,.,.,
Cc1cccc(C)c1NC(=O)C1(C)CN(S(C)(=O)=O)CC(=O)N1CCCN1CCOCC1 (configuration not stated),.,.,0.5,.,.,.,.,
N#Cc1c(NC(=O)c2ccccc2Cl)n(Cc2ccccc2)c2nc3ccccc3nc12,.,106.1*,50.7*,.,112.1*,.,51.1*,
COc1ccc(OC)c(N(CC(=O)Nc2cccnc2)S(=O)(=O)c2ccccc2)c1,11.1,-0.5,-0.4,-1.0,0.3,6.3,.,
CC(C)(C)C(=O)Cn1c(=N)n(Cc2ccccc2Cl)c2ccccc21,24.1,28.4,55.6*,6.3,.,0.0,-3.1,MPTP abs DR=11*;MPTP cs DR=54.9*
CCc1nc2c(cnn2-c2ccc(F)cc2)c(=O)n1-c1ccc(N2CCC(C)CC2)cc1,46.6,28.3,76.0*,20.1,56.3,-9.9,2.1,MPTP abs DR=7.31*;MPTP cs DR=20.8*
O=C(NCCNC(=O)Nc1ccc(Cl)cc1)Nc1ccc(Cl)cc1,.,.,3.6,.,.,.,.,
Cc1ccc(NC(=O)CSc2ccccc2NC(=O)c2ccccc2Cl)cc1Cl,15.0,13.6,90.0*,30.2,39.1,-15.8,87.2*,
Cc1ccc(SC/C(O)=C(\C#N)c2nc3ccccc3s2)cc1,26.1,-9.7,94.4*,76.6*,36.7,88.1*,90.7*,
SMILES,Mdm2 MdmX PPI,Beta cell apopt,MPTP block,SKKanGAS inh,CSC inhib,Calb FLC,Rh123 counter,others
O=C(NCCc1ccc(Cl)cc1)Nc1cccc(Cl)c1,31.4,-5.5,94.9*,-2.9,-13.3,-13.6,93.5*,
CCOc1ccc(N/C=C/C(=O)c2ccccc2)c([N+](=O)[O-])c1,3.4,30.6,2.5,5.4,56.1,-3.7,.,
COC(=O)/C(=N\OCc1ccc(C#N)cc1)c1c(C)nn(C)c1C,5.1,-3.0,-1.1,-3.6,13.2,3.7,.,
Cc1ccc(Cn2c(O)c(N=NC(=S)Nc3ccccc3F)c3cc(S(=O)(=O)N4CCOCC4)ccc32)cc1,.,.,1.4,13.6,.,42.1,.,
Nc1cc(S(=O)(=O)Nc2ccc(Cl)cc2)ccc1N1CCOCC1,7.0,70.2,91.0*,3.8,1.9,-2.5,55.1*,
Cc1ccc(C)c(CC(=O)N2CCCCC2c2cc(C(=O)Nc3ccc(F)c(Cl)c3)no2)c1 (configuration not stated),.,.,0.9,.,.,.,.,
CCCSc1nnc(NC(=O)Nc2ccccc2)s1,-65.9,32.0,90.2*,12.2,41.0,-0.3,78.0*,
COc1ccc(NS(=O)(=O)c2ccc(N3CCCC3)c(NC(=S)Nc3ccc(SC(F)F)cc3)c2)cc1,20.0,16.9,64.2*,10.4,-3.0,-21.1,81.2*,
COc1ccc(OC)c(Nc2cc(C)c3ccccc3n2)c1,-13.1,.,0.7,-3.8,18.4,-13.3,.,
CCOC(=O)N1CCC(Nc2ccc(N3C(=O)C4CCCCC4C3=O)cc2[N+](=O)[O-])CC1 (configuration not stated),-44.4,-4.3,1.9,-8.6,16.8,-0.8,.,
CC(=O)N1CCCc2cc(S(=O)(=O)NCCC3=CCCCC3)ccc21,23.4,22.7,51.0*,-4.0,-6.5,-5.7,23.4*,
O=C(/C=C/c1ccc(O)c([N+](=O)[O-])c1)c1ccc2ccccc2c1,14.4,-9.7,20.9,9.2,-6.2,8.0,.,
COc1cccc(/C=N/n2c(N)c(S(=O)(=O)c3cccs3)c3nc4ccccc4nc32)c1,25.0,5.3,1.6,18.7,-4.9,?,.,
Cc1ccc2oc(=O)c3cc(C(=O)NCCCN4CCN(C)CC4)sc3c2c1,30.4,5.6,7.8,0.6,10.2,1.0,.,
COC(=O)c1ccccc1NC(=O)CSc1nccc(C)n1,5.1,.,0.4,-1.6,-4.8,-4.6,.,
CN1C(=O)C2(Nc3ccccc3-c3nc4ccccc4n32)c2ccccc21 (configuration not stated),47.5,-8.3,2.8,-8.4,-19.9,1.2,.,
CCOC(=O)c1sc(NC(=O)CSc2n[nH]c(-c3ccncc3)n2)c(C#N)c1C,7.1,7.8,77.2*,12.7,0.5,53.7,79.9*,
CC(=O)c1cccc(NS(=O)(=O)c2ccc(N/C=C/C(=O)c3ccc(F)cc3)cc2)c1,36.0,111.8*,108.1*,23.3,1.4,-6.5,94.4*,
O=C(Nc1ccc(Cl)cc1)N(C1=NCCC1)c1ccc(OC(F)F)cc1,-0.1,-0.4,89.6*,-3.5,-3.9,-0.7,99.3*,
CC(=O)Nc1ccc(S(=O)(=O)N2CCSC2)cc1,5.2,-7.3,6.5,-1.5,-1.1,-16.9,.,
Cc1ccc(Sc2ccc(C(=O)N(C)C)cc2[N+](=O)[O-])cc1,23.9,-4.2,-1.0,-10.9,15.4,26.0,.,
COc1ccc(CCNC(=O)c2[nH]c(C)c(C(C)=O)c2C)cc1,9.4,3.1,-0.7,-2.1,-1.8,-10.2,.,
CCCN(Cc1ccccc1)C(=S)Nc1cccc(C(F)(F)F)c1,3.9,4.4,59.9*,0.6,16.7,-24.8,63.3*,
